MsrA inhibitor: bovine MsrA inhibition; purified bovine MsrA, absorbance read-out; inhibition, % at 15.5 µM; hit rate 0.75% among 360,000; AID 651718; in the data active means inhibition above about 4.5%;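 further: 0% = vehicle wells with enzyme and 100% = reference inhibitor wells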
SMARCA2 act: activators of SMARCA2 function | MG213 cells, MMTV-luciferase reporter, dexamethasone, overnight | activation, % at 9.1 µM | hit rate 1% among 370,000; in the data active means activation above about 7.8%;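 further: 0% = vehicle wells and 100% = reference activator wells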
ABCB6 inh 2: blocks the human ABCB6 transporter; Q9NP58; K562-ABCB6 porphyrin accumulation, flow cytometry, 1 h; active compounds read low; fluorescence ratio to DMSO, % at 10 µM; hit rate 0.19% among 360,000;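 active means fluorescence ratio to DMSO below 75%, the collection mean minus 3 SD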;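 further: signal is porphyrin accumulated inside mitochondria; 100% equals median channel fluorescence of DMSO control wells; lower ratio means ABCB6 inhibition with less porphyrin fluorescence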
Target sequence (Q9NP58 whole entry, looked up): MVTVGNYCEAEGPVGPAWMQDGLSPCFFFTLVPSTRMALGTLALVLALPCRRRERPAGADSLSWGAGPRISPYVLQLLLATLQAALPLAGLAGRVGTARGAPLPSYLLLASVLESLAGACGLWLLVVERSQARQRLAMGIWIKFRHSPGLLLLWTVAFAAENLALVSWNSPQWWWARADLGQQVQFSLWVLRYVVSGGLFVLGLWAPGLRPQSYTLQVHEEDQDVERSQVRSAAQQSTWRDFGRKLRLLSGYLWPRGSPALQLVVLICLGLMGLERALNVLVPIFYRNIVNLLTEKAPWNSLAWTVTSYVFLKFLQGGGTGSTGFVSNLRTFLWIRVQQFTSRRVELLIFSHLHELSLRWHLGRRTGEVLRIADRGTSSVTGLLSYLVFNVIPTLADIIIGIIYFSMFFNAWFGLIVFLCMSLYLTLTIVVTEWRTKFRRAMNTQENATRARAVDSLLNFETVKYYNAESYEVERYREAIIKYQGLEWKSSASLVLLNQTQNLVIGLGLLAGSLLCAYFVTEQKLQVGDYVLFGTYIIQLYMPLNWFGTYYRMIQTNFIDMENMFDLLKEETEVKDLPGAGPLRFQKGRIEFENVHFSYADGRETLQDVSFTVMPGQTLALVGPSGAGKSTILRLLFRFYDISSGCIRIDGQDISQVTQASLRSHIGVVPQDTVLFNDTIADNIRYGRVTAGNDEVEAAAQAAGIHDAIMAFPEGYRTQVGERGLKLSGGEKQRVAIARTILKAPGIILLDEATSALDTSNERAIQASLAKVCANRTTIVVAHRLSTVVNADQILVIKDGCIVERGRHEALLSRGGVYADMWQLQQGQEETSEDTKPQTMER
MsrA act: activates bovine MsrA enzyme. purified bovine MsrA, absorbance read-out. activation, % at 10.6 µM. hit rate 0.3% among 360,000; in the data active means activation above about 7.5%;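 further: 0% = vehicle and 100% = reference activator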
SMARCA2 act conf: confirmation of SMARCA2 (BRM) function activators; shares compounds with SMARCA2 act; activation, % at 9.1 µM; MG213 cells, MMTV-luciferase with dexamethasone, luminescence, overnight; MG213 cells expressing E1A, Rb sequestered; DMSO wells 0%, reference activator 100%; hit rate 30% among 3,500;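 active means activation above its plate's cutoff, the mean activation of tested wells plus 3 SD, cut at about 7.9% in these data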
GAL4-VP16 Luc: activates GAL4-VP16 luciferase, flagging SMARCA2 activator hits. shares compounds with SMARCA2 act. HEK293 GAL4-VP16 pG5luc reporter, luciferase luminescence; scaled: DMSO wells 0%, SAHA wells 100%. activation, % at 9.1 µM. hit rate 41% among 3,500;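 active means activation above the solvent-only control well mean plus 3 SD, averaged across control plates, cut at about 5.2% in these data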
* = called active by the depositor; . = no result shown. This is a sample that favours compounds with a hit; in the whole collection about 2.1% have one here.

SMILES	MsrA inhibitor	SMARCA2 act	ABCB6 inh 2	MsrA act	SMARCA2 act conf	GAL4-VP16 Luc
O=[N+]([O-])c1ccc(Cl)cc1Sc1nc2ccccc2o1	0	-1	98	6	.	.
Cc1ccc(/C=N/Nc2ncnc3nc[nH]c23)cc1	3	5	94	-7	.	.
Cc1ccc(C2=NNC3(CCOC(C)(C)C3)S2)cc1 (stereo not drawn)	1	11*	102	-1	9.9*	3
COc1ccccc1Cc1c(-c2ccccc2)nc2ccc(Cl)cn12	1	11*	116	-9	3	4
O=C(OCCN1CCN(C2CN(Cc3cn(Cc4ccccc4Cl)nn3)S(=O)(=O)C2)CC1)c1cc2ccccc2o1 (stereo not drawn)	.	-3	.	.	.	.
O=C(COC(=O)Cn1nnc2ccccc21)NC1CCCC1	-1	9.9*	86	0	1	1
CCOC(=O)C1(Cc2ccccc2)CCN(Cc2ccc(C)cc2)CC1	.	-5	.	.	.	.
COc1cc(/C=N/O)ccc1OCc1ccc(Cl)cc1	0	17*	.	.	12*	8.7*
O=C(O)CC/C(=N/NC(=O)c1cccs1)c1ccccc1	1	9.2*	99	-9	4	2
Cc1ccc(NC(=O)CSc2nnc(-c3cnccn3)n2Cc2ccco2)cc1	0	23*	94	-11	-4	0
CSCCNC(=O)c1ccc(OC2CCN(CCc3ccccc3)CC2)cc1	-1	8.0*	90	-4	-1	0
CC(C)CN1C(=O)[C@@]2(CC(=O)N(C)C2c2ccccc2)c2cc(-n3cc(CCc4ccccc4)nn3)ccc21 (stereo partly drawn)	.	-5	.	.	.	.
CCOC(=O)Cn1cncc1-c1ccc([N+](=O)[O-])cc1	2	13*	98	-3	6	3
Cc1nn(CCOc2ccccc2)c(=O)n1-c1c(F)cccc1F	0	9.8*	96	-3	3	8.0*
O=C(N[C@@H]1C[C@@H]2O[C@@H](CO)CC[C@@H]2O[C@@H]1CCc1ccc(-c2ccccc2)cc1)c1cnccn1	.	-2	.	.	.	.
Cn1cnc2c(SCc3ccccc3)ncnc21	0	9.7*	97	-3	6	5
O=C(c1ccncc1F)N1CCC(n2nnc3ncccc32)CC1	.	8.1*	.	.	0	-1
COc1ccc(C2C(C(=O)Nc3cc(OC)ccc3OC)CCC(=O)N2c2ccc(OC)cc2)cc1 (stereo not drawn)	.	3	.	.	.	.
C/C(=N\Nc1nccnc1Cl)c1ccc(F)cc1	1	8.9*	94	-1	10*	12*
CC(C)C[C@@H]1COc2cc(N3CC[C@H](O)C3)ccc2S(=O)(=O)N1	2	-4	91	-5	.	.
CC(=O)c1cnc2nc(SCc3ccccc3)nn2c1C	0	11*	100	-1	6	10*
CCOc1ccc(OCc2cccc(C(=O)N3CCOCC3)c2)cc1	0	12*	97	0	5	9.7*
O=C(Nc1cccc(NC(=O)C2CCCO2)c1)C1CCCO1 (stereo not drawn)	-1	-2	96	-6	.	.
O=Cc1ccc(OCc2ccc3ccccc3c2)cc1	0	8.2*	98	-1	5	6.1*
COc1ccc(NC2CCCN(C(=O)CN3C(=O)c4ccccc4C3=O)C2)cc1OC (stereo not drawn)	0	8.0*	94	-2	-5	1
SMILES	MsrA inhibitor	SMARCA2 act	ABCB6 inh 2	MsrA act	SMARCA2 act conf	GAL4-VP16 Luc
COc1ccc(OC)c(/C=C2\SC(N3CCCCC3)=NC2=O)c1	1	8.0*	98	-3	3	4
O=C(COC(=O)c1ccc(Cl)c(S(=O)(=O)N2CCCCC2)c1)NC1CCCCC1	0	15*	99	-2	2	-1
CC(=O)NCCc1cc2ccc(C)c(C)c2[nH]c1=O	1	8.3*	105	0	-1	1
COC(=O)c1ccc2nc(-c3ccc(OC)c(OC)c3)c(Cc3ccccc3C(F)(F)F)n2c1	0	-2	.	.	.	.
Cn1cc(-c2nc3ccccc3[nH]2)c2ccccc21	2	9.0*	100	-5	15*	4
CCN1CC(c2ccccc2)C(c2ccc(Cl)cc2)=N1 (stereo not drawn)	0	8.3*	91	-3	2	-1
Nc1ccc(/C=C/C(=O)c2cccs2)cc1	1	12*	131	-7	9.1*	6.8*
CCNC(=S)NNC(=O)c1ccccc1Cl	0	8.2*	102	4	6	0
O=c1[nH]cnc2c1ccn2C1OC(CO)C(O)C1O (stereo not drawn)	0	-1	97	-1	.	.

Screens: PubChem, several laboratories
